Key:
Experiment in all cases: PBM binding z-score (relative to random genomic background probes); higher = stronger binding; sequences stand for … in GC…GCGATTGACAGCGTAGAATGAAGG
[1] = system: FXR:RXRa (NR concentration 270 nM, RXRa partner concentration 90 nM)
Summary of the method: (§1)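 On custom Agilent 4×180K arrays, double-stranded probes with 34-nt variable regions carried direct-repeat seeds, single-nucleotide variants, half-site ablations or random human genomic background. Ligand-free nuclear receptor dimers were applied for 1 h, and binding was read with antibodies against each partner (one per run). Binding z-scores come from regression-normalized fluorescence, with the random background probes as reference.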

[2] = system: LXRa:RXRa (NR concentration 270 nM, RXRa partner concentration 90 nM)
Summary of the method: as §1

[3] = system: LXRa homodimer (NR concentration 270 nM)
Summary of the method: as §1

[4] = system: LXRb:RXRa (NR concentration 270 nM, RXRa partner concentration 90 nM)
Summary of the method: as §1

[5] = system: LXRb homodimer (NR concentration 270 nM)
Summary of the method: as §1

[6] = system: PPARa:RXRa (NR concentration 270 nM, RXRa partner concentration 90 nM)
Summary of the method: as §1

[7] = system: PPARg:RXRa (NR concentration 180 nM, RXRa partner concentration 90 nM)
Summary of the method: as §1

[8] = system: PPARg:RXRa 270nM:90nM, anti-RXR (NR concentration 270 nM, RXRa partner concentration 90 nM)
Summary of the method: as §1

[9] = system: PPARg:RXRa 30nM:10nM, anti-RXR (NR concentration 30 nM, RXRa partner concentration 10 nM)
Summary of the method: as §1

[10] = system: PPARg:RXRa 90nM:30nM, anti-RXR (NR concentration 90 nM, RXRa partner concentration 30 nM)
Summary of the method: as §1

[11] = system: PPARg:RXRa DBDmut IVT, anti-RXR (DBD mutation: RXRa K156A/R161A, NR concentration 270 nM, RXRa partner concentration 90 nM)
Summary of the method: as §1

[12] = system: PPARg:RXRa IVT, anti-PPARg (NR concentration 270 nM, RXRa partner concentration 90 nM)
Summary of the method: as §1

[13] = system: PPARg DBDmut:RXRa IVT, anti-PPARg (DBD mutation: PPARg1 K132A/R137A, NR concentration 270 nM, RXRa partner concentration 90 nM)
Summary of the method: as §1

[14] = system: PPARg DBDmut IVT, anti-PPARg (DBD mutation: PPARg1 K132A/R137A, NR concentration 270 nM)
Summary of the method: as §1

[15] = system: PPARg homodimer (NR concentration 180 nM)
Summary of the method: as §1

[16] = system: PXR:RXRa (NR concentration 270 nM, RXRa partner concentration 90 nM)
Summary of the method: as §1

[17] = system: PXR homodimer (NR concentration 270 nM)
Summary of the method: as §1

[18] = system: RARa:RXR (NR concentration 270 nM, RXRa partner concentration 90 nM)
Summary of the method: as §1

[19] = system: RARa homodimer (NR concentration 270 nM)
Summary of the method: as §1

[20] = system: RARb:RXRa (NR concentration 270 nM, RXRa partner concentration 90 nM)
Summary of the method: as §1

Row | Sequence | PBM binding z-score [1] | PBM binding z-score [2] | PBM binding z-score [3] | PBM binding z-score [4] | PBM binding z-score [5] | PBM binding z-score [6] | PBM binding z-score [7] | PBM binding z-score [8] | PBM binding z-score [9] | PBM binding z-score [10] | PBM binding z-score [11] | PBM binding z-score [12] | PBM binding z-score [13] | PBM binding z-score [14] | PBM binding z-score [15] | PBM binding z-score [16] | PBM binding z-score [17] | PBM binding z-score [18] | PBM binding z-score [19] | PBM binding z-score [20]
1 | ACAGACAGGTGATGAAGGTATCTCAGGCTATCAT | -0.127 | -0.162 | -0.557 | -0.354 | -0.55 | -0.193 | 0.506 | -0.135 | -0.034 | -0.24 | -0.101 | 0.167 | -0.0054 | -0.542 | 0.117 | -0.369 | 0.175 | -0.241 | -0.481 | 0.0103
2 | CGTCCAAGGTCAGCAGGACAGTGAAAGCGACGTG | 5.11 | 3 | -0.143 | 2.24 | -0.588 | 4.36 | 2.83 | 3.16 | 0.274 | 2.07 | 2.27 | 2.58 | 0.502 | -0.859 | 1.75 | 2.27 | 0.176 | 2.92 | 0.175 | 5.17
3 | ATCTCTAGGTAACAAGTTCGGTGAAAGAGAGGAC | 0.656 | 0.804 | 0.56 | 0.383 | 0.814 | 0.973 | 1.13 | 1.67 | 0.766 | 1.35 | 3.31 | 2.96 | 1.06 | 0.893 | 1.01 | 0.677 | 0.713 | 0.675 | 0.59 | 0.969
4 | GGAACGAGGGCAAAGTTAATAGCATCTGTCGACG | 1.04 | 0.812 | -0.00751 | 0.878 | -0.23 | 3.62 | 5.8 | 6.25 | 4.67 | 6.67 | 4 | 4.19 | 0.116 | -0.54 | 0.877 | 1.19 | 0.225 | 1.24 | 0.00739 | 2.55
5 | CCGACTGGGGCATAAGGTTATCATAAGCCAGCCC | 0.297 | 0.921 | -0.134 | 0.498 | -1.15 | 1.94 | 2.31 | 3.06 | 1.39 | 3.18 | 2.88 | 3.27 | -0.987 | -0.567 | 1.33 | 0.386 | 0.0103 | 1.34 | -0.22 | 1.32
6 | CCTTACGGGTCCCGAGGTTATAGCACGACGAGCG | 0.0402 | 0.394 | -0.262 | 0.124 | -0.6 | 0.95 | 0.635 | -0.283 | -0.617 | -0.745 | -1.26 | -0.545 | -0.471 | -1.66 | -0.111 | 0.32 | -0.277 | 0.482 | 0.138 | 0.514
7 | ATCGAAAGGTCGACTAGGTGAGTATACACCGTTT | 4.12 | 3.17 | 0.302 | 2.94 | 0.797 | 4.24 | 2.56 | 3.24 | 1.06 | 2.34 | 0.845 | 2.25 | 0.674 | 1.34 | 0.62 | 2.73 | 0.165 | 3.24 | 0.35 | 3.72
8 | ATATGTAGGTTTTCGGGTCATTCAGTTTGCGCAT | 3.26 | 2.94 | 1.41 | 3.14 | 1.57 | 4.19 | 3.95 | 4.14 | 1.9 | 3.5 | 5.6 | 5.42 | 1.9 | 1.31 | 2.39 | 4.14 | 8.75 | 3.74 | 1.72 | 2.17
9 | CGAACTAGGTCATTGACAGCACAGTGAATAGTAA | 4.2 | 2.64 | 0.265 | 2.07 | 0.329 | 4.78 | 7.32 | 6.23 | 3.86 | 5.6 | 7.82 | 8.09 | 2.12 | 2.03 | 1.52 | 1.18 | 0.34 | 1.77 | 0.733 | 3.58
10 | TGAATGAGGTTAAAGATCAGGGATCGTGGCGTCG | 2.72 | 2.32 | -0.45 | 1.43 | 0.3 | 4.23 | 5.54 | 6.39 | 4.69 | 6.83 | 2.1 | 3.36 | 0.927 | 0.328 | 2.57 | 1.75 | -0.845 | 3.09 | -0.37 | 1.85
11 | CGTCCAAGGTCAGCAGGTCGGTGAAAGCGACGTG | 5.28 | 3.29 | -0.232 | 2.07 | -0.502 | 4.33 | 2.97 | 3.45 | 0.508 | 2.15 | 2.81 | 2.89 | -0.853 | -0.476 | 2.43 | 2.61 | -0.066 | 3.58 | 0.0156 | 5.19
12 | CGTCCAAGGTCAATCCTAGGTCAGTGAAAGCATT | 7.14 | 5.85 | 3.44 | 4.8 | 1.43 | 5.47 | 4.38 | 4.75 | 1.43 | 3.63 | 3.45 | 4.04 | 0.153 | 0.742 | 6.19 | 5.13 | 0.983 | 6.44 | 1.8 | 5.33
13 | TCTAGTTGGTCAAAGGTAACACACTCGAAATGCG | 1.27 | 1.4 | 0.707 | 1.5 | 0.561 | 4 | 8.12 | 7.77 | 6.85 | 8.85 | 3.54 | 3.93 | 1.52 | 1.17 | 2.03 | 1.34 | 0.784 | 1.93 | 1.72 | 1.86
14 | ACAGACAGGTGAGTGAAGGTAACCCAGCTGGACG | 0.353 | -0.0379 | -0.585 | -0.271 | -0.844 | 0.275 | 0.708 | 0.399 | -0.129 | 0.213 | 0.473 | 0.884 | 0.557 | -0.411 | 0.0822 | -0.299 | -0.316 | 0.365 | -0.386 | 0.623
15 | AGAATGAGGGTACCAAAGATCAGGGAAACGCTTG | -0.148 | 2.43 | -0.475 | 0.326 | -0.167 | 1.18 | 1.28 | 1.52 | 0.506 | 1.19 | 1.95 | 1.35 | 0.283 | 0.511 | -0.237 | -0.107 | 0.0728 | 0.253 | 0.0319 | 0.552

Reference: the supplement of paper PMC6555819
